In all, about 48,000 compounds went through this assay and about 13,000 (27%) showed an effect of 50% or more. This is one part of the list.
Each compound was assayed on Wolbachia pipientis (assay: Anti-Wolbachia Cell-Based Screen). Settings: 5 µM.
Format: functional
Set-up: scale not given: in the data most compounds retested in dose-response had high values

SMILES	Percent Effect [%]
CCN(CC)C(=O)CSc1nc2c(cnn2CCO)c(=O)[nH]1	123.9
COc1cc(C2CC(=O)NCc3nc4sccn4c32)cc(OC)c1O (centres undefined)	-15.83
CCC1CN(C(=O)c2ccc(=O)[nH]c2)CCC(=O)N1Cc1ccccc1 (centres undefined)	-17.04
CS(=O)(=O)NC1CCN(C(=O)NCc2cc[nH]n2)CC1	108.2
CN1CCCC2(C1)CN(C(=O)C1CCCCC1)CCO2 (centres undefined)	-29.79
CC(=O)c1cccc(NC(=O)Cn2cnc(-c3ccccc3)cc2=O)c1	-1.653
O=C1NCCCCC1NC(=O)N1CCCc2ccccc21 (centres undefined)	0.9845
CC(C)c1csc(C(=O)N(C)c2ccc(Br)cn2)n1	-10.23
NS(=O)(=O)Cc1ccc(CNc2cncc(-n3cccn3)n2)cc1	114
O[C@@H]1CN(c2nc3ccccc3s2)CC[C@H]1c1ccc2c(c1)OCO2	110.1
COC(=O)CNc1cc(C(=O)NCC(F)(F)F)cc(F)c1C	5.099
COc1ccc(OCCNCCn2cccn2)cc1	-1.614
CCS(=O)(=O)N1CCC2(CC(=O)N(c3cncnc3)C2)C1 (centres undefined)	-9.187
COc1ccc(-c2ccc(C3CNCCO3)nc2)cc1.Cl (centres undefined)	122.1
CCNc1ncc(C(=O)NCC2OCCc3ccccc32)cn1 (centres undefined)	-9.42
CC(=O)NCc1nnc2n1CCN(c1ncnc3c(C)csc13)CC2	-2.169
O=C(c1ccco1)N1CCc2ncnc(NCc3ccccn3)c2CC1	-3.443
CCNc1cc2c(nn1)CCN(C(=O)CCc1c(C)noc1Cl)C2	92.82
Cc1ccc(C2CCCCCN2CCCS(C)(=O)=O)o1 (centres undefined)	-22.51
CCN1C(=O)C(c2ccccc2)CC12CCN(Cc1cccnc1)CC2.O=C(O)C(F)(F)F.O=C(O)C(F)(F)F (centres undefined)	-2.584
Cc1nnc(CN2CCC3(CCC(=O)N(C4CC4)C3)CC2)o1	3.003
CC(=O)C(Cc1ccccc1)NC(=O)CSc1nccn1C1CC1 (centres undefined)	4.235
Cn1c(CO)cnc1SC1CCCN(c2ccccc2F)C1=O (centres undefined)	-6.766
Cc1ccc(C(CNCc2ccncc2)N2CCOCC2)s1 (centres undefined)	-8.996

SMILES	Percent Effect [%]
O=c1cc(CN(CCO)C2CC2)nc2ccccn12	-7.428
CC(NC(=O)C1=NN(C)C(=O)CC1)c1ccc(Cl)cc1Cl (centres undefined)	-11.2
O=C(CCN1CCOC(C(F)(F)F)C1)NCc1ccccc1Cl (centres undefined)	4.795
O=S1(=O)NCC2(CCCN(Cc3cccnc3)C2)Oc2ncccc21 (centres undefined)	131.9
CCCn1cc(NC(=O)c2cccc(CN3CC=CC3)c2)nn1	-66.35
c1cc(-c2cnccn2)cc(-c2ccn(CCN3CCCC3)n2)c1	1.985
Cc1cc(C)n(CC2CCCN2C(=O)CCCc2ccccn2)n1 (centres undefined)	-3.027
CCNc1nc2c(s1)C(=O)CN(C(=O)NCCc1ccccc1)C2	-10.47
CNS(=O)(=O)CCN1CC(c2ccccc2)(c2ccccc2)CCC1=O	8.028
CN(C)C(=O)N1CC2(CCN(CC3CC3)CC2)c2cc(F)ccc21.O=C(O)C(F)(F)F	-28.12
COC(=O)[C@@H]1Cc2c[nH]c3cccc(c23)[C@H](CC(C)C)N1	-15.46
CCCNC(=O)c1cc2c(s1)CCN2C(=O)c1ccccc1	88.89
Cc1cc(NC(=O)N2CCOCC2)nn1-c1cccc(Cl)c1	1.002
Cc1nccnc1N1CCC2(CCCN(C3CCOCC3)C2=O)C1 (centres undefined)	28.32
CCCNC(=O)C(C)Nc1ccc(OCC)cc1 (centres undefined) [PROPETAMIDE]	-10.93
Cc1nc(CN2CCCC(N(C)CC(=O)Nc3cccnc3)C2)no1 (centres undefined)	13.61
COc1ccc(NC(=O)CCC2CCCN(S(=O)(=O)C3CC3)C2)cc1Cl (centres undefined)	5.788
Cc1ccc2cc(CNCCCO)c(=O)[nH]c2c1	-12.61
CCC(=O)N1CCN(C)C(=O)C(Cc2ccccc2-c2cccs2)C1 (centres undefined)	157.1
COCCN(Cc1ccccn1)C(=O)C1CCCCCN1C (centres undefined)	-8.345
COCC1N(C(=O)c2ccco2)[C@H]2CC[C@]1(O)CC2 (some centres undefined)	106.6
O=c1ccc(-n2cccn2)nn1CCNS(=O)(=O)c1ccc(F)c(Cl)c1	8.551
O=C([C@@H]1CC[C@@H]2[C@@H](CCN2c2ncccn2)O1)N1CCCO1	3.223
CN1CCCc2cc(CNC(=O)c3cccnc3O)ccc21	90.33

SMILES	Percent Effect [%]
COc1cccc(CN2CCCCC2CN2CCOCC2)c1F (centres undefined)	24.12
CCN(C)CC1CCN(C(=O)Nc2ccc(-c3csnn3)cc2)C1 (centres undefined)	-9.21
Cc1ccsc1C(=O)N1CC[C@H]2CO[C@H](CN(C)C)[C@H]2C1.O=C(O)C(F)(F)F	3.155
CC(C)c1nccn1-c1cccc(C2CCCN2S(=O)(=O)N(C)C)n1 (centres undefined)	-5.176
CN(Cc1ccccc1)C1COC2(CCN(Cc3nccs3)CC2)C1.O=C(O)C(F)(F)F (centres undefined)	20.92
CNC(=O)[C@@H]1C[C@H]2CN(C(=O)c3ccco3)C[C@H]2N1C(C)C.O=C(O)C(F)(F)F	99.89
Cc1nc(CN2CCN(C(=O)c3c(C)noc3C)CC2)cs1	-5.34
CCCn1ncc(C(=O)NC(C)c2c(C)nn(CC)c2C)c1C (centres undefined)	101.8
Cc1nc(CN2CCOC(c3ccc(Cl)cc3)C2)oc1C (centres undefined)	-15.43
CNC(=O)[C@H]1CC[C@@H]2[C@@H](CCN2c2ncccn2)O1	0.107
Cc1nc(N)c2ccc(C3CCCCN3)nc2n1.Cl (centres undefined)	107.4
COc1ccc(NC(=O)NCC(O)c2ccccc2F)c(OC)c1 (centres undefined)	84.27
Cc1noc(CN(Cc2ccco2)Cc2cccc3c2OCO3)n1	-16.92
CCOc1ccc(Cl)c(C(=O)N2CCN(C(=O)OC)CC2)n1	106.5
Cc1noc(C)c1CC(=O)Nc1ccn(CC(N)=O)n1	108.2
NCc1ccc(Oc2cccc(Cl)c2Cl)nc1	4.271
CCN1C(=O)C(c2ccccc2)CC12CCN(S(C)(=O)=O)CC2 (centres undefined)	-8.52
c1cc(C2CCN(Cc3nc(-c4ccsc4)no3)CC2)[nH]n1	-22.06
O=C(O)C(F)(F)F.O=C(c1nc2c(o1)CN(CC1CC1)C2)N1CCCC1	-4.032
CC(C)COCc1cncc2c1CCN(C(=O)c1cscn1)C2.O=C(O)C(F)(F)F	82.53
O=C(NCC1(O)CCc2ccccc2C1)c1cccs1 (centres undefined)	-6.747
CCOCC1CN(C(=O)Cc2ccsc2)Cc2ccnn2C1.O=C(O)C(F)(F)F (centres undefined)	4.742
COc1ccc2c(c1)C1(CCN(Cc3cnn(C)c3)CC1)N(C)CC2.O=C(O)C(F)(F)F	2.583
CN1CCN(Cc2cnc3n2CCN(Cc2cccnc2)CC3)CC1.O=C(O)C(F)(F)F.O=C(O)C(F)(F)F.O=C(O)C(F)(F)F	102.7

SMILES	Percent Effect [%]
Cc1ccc(F)c(NC(=O)CCC(=O)N(C)Cc2cc(C3CC3)[nH]n2)c1	-39.88
CN1CCN(C(=O)c2ccccc2)CC(Cc2cc(N(C)C)ncn2)C1 (centres undefined)	80.45
Nc1ncc(-c2ccc(C(F)(F)F)cc2)c(C2CCCNC2)n1 (centres undefined)	52.9
CCCNC(=O)CCNC(=O)Cc1nc(-c2ccco2)oc1C	-2.58
Cn1cccc1CN1CCC2(CCCN(C(=O)c3cnccn3)C2)C1.O=C(O)C(F)(F)F (centres undefined)	-0.2095
Cn1cc(C(=O)N2CCC(Cc3nccs3)CC2)cn1	0.6928
N#Cc1cc(F)ccc1NCc1ccc(Cn2cncn2)cc1	1.669
CC(=O)N1[C@H](Cn2cncn2)C[C@@H]2CN(c3ccc(C)nn3)CC[C@@H]21	0.7192
Cc1nc(N2CCCC2)nc2c1CCN(C(=O)CN(C)C)CC2.O=C(O)C(F)(F)F	-8.605
CC(NC(=O)Cn1ccc(=O)n(C)c1=O)c1cc(F)ccc1F (centres undefined)	123.1
COc1ccccc1N1CCN(C(=O)CSCC2CC2)C(C)C1 (centres undefined)	12.11
CO[C@@H]1CCC[C@@H](N(C)C(=O)c2cn3cc(C)ccc3n2)[C@H]1O	110.8
CC(C)c1csc(C2CCCN(C(=O)c3ccc(=O)n(C)c3)C2)n1 (centres undefined)	2.326
COc1cc2cc(C(=O)N[C@@H](C)C(=O)O)n(C)c2c(OC)c1OC	6.023
CCOc1ccccc1CCNC(=O)NCC(O)c1cccs1 (centres undefined)	-11.69
O=C(NCC1CC1)[C@H]1C[C@@H]2CN(C(=O)NCC3CCCCC3)C[C@H]1O2	9.811
COCCC1COC2(CCN(C(C)=O)CC2)C1 (centres undefined)	-6.336
O=C(NCc1cccnc1)N1CCc2ncnc(C3CC3)c2CC1.O=C(O)C(F)(F)F	-6.522
Cc1ccccc1S(=O)(=O)Cc1nsc(N(C)C)n1	-10.46
Cc1cccnc1NC(=O)C1CCN(C(=O)C(C)C)CC1	-2.993
CC(C)NC(=O)[C@@H](NC(=O)N1CCN(c2ccc(Cl)cc2)CC1)C(C)C	-4.425
COc1c(C2CCCN2C(=O)c2csc(C(C)C)n2)c(C)nn1C (centres undefined)	8.615

Reference: ChEMBL document CHEMBL3988442, “University of Dundee, Small-Polar-MMV Screening Library” (2021)
